# Source: PubChem BioAssay AID1159580 (chemical genetic matrix, 2015)
# “And” between values parts separate entries of the source, which are not always exact repeats. Equal entries are not always repeated. Out of some 5,500 compounds screened, about 2,000 (36%) were called active. About 18% were inconclusive and are not listed. Some of the results follow. Unmarked numbers belong to inactive results. Cut-off read from the data, not from the text of the source: active = normalized growth mostly below about 0.91 (no sharp cut-off); inconclusive = no clear call, values can overlap the other calls; inactive = mostly above about 0.92.
# Test: chemical genetic growth profiling, strain panel (AID 1159580);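 note: tested at 20 µM; growth read once vehicle control cultures reached saturation at 30 °C; 1 = growth at the plate median or of vehicle wells; lower values mean less growth of the strain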
# Conditions: S. cerevisiae deletion strains, growth OD
compound,measurement,setting,value
Oc1cc(O)c2c(c1)O[C@H](c1cc(O)c(O)c(O)c1)[C@H](O)C2,normalized growth,"locus YAL021C, strain ccr4, hits give low values",0.992
same,normalized growth,"locus YAL026C, strain drs2, hits give low values",1.02
same,normalized growth,"locus YAL030W, strain snc1, hits give low values",1.01
same,normalized growth,"locus YBL061C, strain skt5, hits give low values",1.02
same,normalized growth,"locus YBR009C, strain hhf1, hits give low values",1.02
same,normalized growth,"locus YBR021W, strain FUR4, hits give low values",1.03
same,normalized growth,"locus YBR023C, strain chs3, hits give low values",1.02
same,normalized growth,"locus YBR171W, strain sec66, hits give low values",1.03
same,normalized growth,"locus YBR229C, strain ROT2, hits give low values",0.996
same,normalized growth,"locus YBR231C, strain swc5, hits give low values",1
same,normalized growth,"locus YBR279W, strain paf1, hits give low values",1.01
same,normalized growth,"locus YCL011C, strain gbp2, hits give low values",1.02
same,normalized growth,"locus YCL016C, strain dcc1, hits give low values",1.02
same,normalized growth,"locus YCL029C, strain bik1, hits give low values",0.986
same,normalized growth,"locus YCL061C, strain MRC1, hits give low values",1.02
same,normalized growth,"locus YCL069W, strain vba3, hits give low values",1.02
same,normalized growth,"locus YCR088W, strain abp1, hits give low values",1.02
same,normalized growth,"locus YDL005C, strain med2, hits give low values",1.03
same,normalized growth,"locus YDL035C, strain GPR1, hits give low values",1.03
same,normalized growth,"locus YDL040C, strain nat1, hits give low values",1.01
same,normalized growth,"locus YDL074C, strain BRE1, hits give low values",0.981
same,normalized growth,"locus YDL101C, strain DUN1, hits give low values",0.985
same,normalized growth,"locus YDL185W, strain tfp1, hits give low values",0.983
same,normalized growth,"locus YDL192W, strain arf1, hits give low values",0.982
same,normalized growth,"locus YDR001C, strain nth1, hits give low values",1.02
same,normalized growth,"locus YDR069C, strain doa4, hits give low values",0.993
same,normalized growth,"locus YDR101C, strain arx1, hits give low values",0.985
same,normalized growth,"locus YDR137W, strain rgp1, hits give low values",1.06
same,normalized growth,"locus YDR150W, strain NUM1, hits give low values",0.995
same,normalized growth,"locus YDR159W, strain sac3, hits give low values",1.18 [resistant] (active)
same,normalized growth,"locus YDR162C, strain NBP2, hits give low values",1.02
same,normalized growth,"locus YDR195W, strain ref2",1.05
same,normalized growth,"locus YDR297W, strain sur2, hits give low values",1.02
same,normalized growth,"locus YDR318W, strain mcm21, hits give low values",0.999
same,normalized growth,"locus YDR334W, strain swr1, hits give low values",1.02
same,normalized growth,"locus YDR335W, strain msn5, hits give low values",1.01
same,normalized growth,"locus YDR388W, hits give low values",0.988
same,normalized growth,"locus YDR392W, strain spt3, hits give low values",1.02
same,normalized growth,"locus YDR502C, strain sam2, hits give low values",1.02
same,normalized growth,"locus YEL003W, strain gim4, hits give low values",1.02
same,normalized growth,"locus YEL037C, strain rad23, hits give low values",1.01
same,normalized growth,"locus YEL061C, strain CIN8 (second series), hits give low values",1.03
same,normalized growth,"locus YEL061C, strain CIN8, hits give low values",0.999
same,normalized growth,"locus YER015W, strain faa2, hits give low values",0.999
same,normalized growth,"locus YER016W, strain bim1, hits give low values",1.02
same,normalized growth,"locus YER110C, hits give low values",0.984
same,normalized growth,"locus YER111C, strain swi4, hits give low values",1.01
same,normalized growth,"locus YER155C, strain BEM2 (second series), hits give low values",1.01
same,normalized growth,"locus YER155C, strain BEM2, hits give low values",1.01
same,normalized growth,"locus YER167W, strain BCK2, hits give low values",1.02
same,normalized growth,"locus YFR010W, strain ubp6, hits give low values",1.02
same,normalized growth,"locus YGL078C, strain dbp3, hits give low values",0.993
same,normalized growth,"locus YGL086W, strain mad1, hits give low values",0.993
same,normalized growth,"locus YGL167C, strain pmr1, hits give low values",1.01
same,normalized growth,"locus YGL173C, strain kem1, hits give low values",1.02
same,normalized growth,"locus YGL227W, strain vid30, hits give low values",1.02
same,normalized growth,"locus YGL240W, strain doc1, hits give low values",1.03
same,normalized growth,"locus YGL248W, strain PDE1, hits give low values",0.991
same,normalized growth,"locus YGL253W, strain hxk2, hits give low values",1.03
same,normalized growth,"locus YGR135W, strain pre9, hits give low values",0.99
same,normalized growth,"locus YGR252W, strain gcn5, hits give low values",1.02
same,normalized growth,"locus YHR013C, strain ard1, hits give low values",1.03
same,normalized growth,"locus YHR027C, strain rpn1, hits give low values",1.02
same,normalized growth,"locus YHR030C, strain SLT2, hits give low values",0.992 and 0.996
same,normalized growth,"locus YHR079C, strain IRE1 (second series), hits give low values",1.01
same,normalized growth,"locus YHR079C, strain IRE1, hits give low values",1.01
same,normalized growth,"locus YHR094C, strain hxt1, hits give low values",0.983
same,normalized growth,"locus YHR129C, strain ARP1, hits give low values",0.997
same,normalized growth,"locus YHR142W, strain chs7, hits give low values",1.04
same,normalized growth,"locus YHR200W, strain rpn10, hits give low values",0.994
same,normalized growth,"locus YIL066C, strain RNR3, hits give low values",1.01
same,normalized growth,"locus YIL073C, strain SPO22, hits give low values",1.01
same,normalized growth,"locus YIL125W, strain kgd1, hits give low values",0.997
same,normalized growth,"locus YIR030C, strain dcg1, hits give low values",1
same,normalized growth,"locus YJL092W, strain hpr5, hits give low values",1.02
same,normalized growth,"locus YJL095W, strain BCK1 (second series), hits give low values",1.02
same,normalized growth,"locus YJL095W, strain BCK1, hits give low values",0.947 and 1.01
same,normalized growth,"locus YJL115W, strain asf1, hits give low values",1.03
same,normalized growth,"locus YJL129C, strain trk1, hits give low values",1.08
same,normalized growth,"locus YJL134W, strain LCB3, hits give low values",0.992
same,normalized growth,"locus YJL154C, strain vps35, hits give low values",1.02
same,normalized growth,"locus YJL164C, strain tpk1, hits give low values",1.01
same,normalized growth,"locus YJL166W, strain qcr8, hits give low values",1.02
same,normalized growth,"locus YJL168C, strain set2, hits give low values",1
same,normalized growth,"locus YJL187C, strain SWE1 (second series), hits give low values",0.952
same,normalized growth,"locus YJL187C, strain SWE1, hits give low values",1.02
